Eight compounds from PubChem BioAssay (NCI) can be followed below.

Some test systems named below: HCT-15 colon; HT29 colon; SNB-75 CNS; SNB-19 CNS; U251 CNS; PC-3 prostate; SK-MEL-5 melanoma; UACC-62 melanoma; LOX IMVI melanoma; SK-MEL-28 melanoma; SK-MEL-2 melanoma; EKVX NSCLC; SN12C renal; UO-31 renal; TK-10 renal; ACHN renal; CAKI-1 renal; A498 renal; CCRF-CEM leukemia; MOLT-4 leukemia.
Experiment in all cases: NCI-60 one-dose screen, 48 h (100 = growth as untreated, 0 = no growth, -100 = all killed)
Common to all, as to settings: 10 µM unless noted

Molecules are shown by their SMILES. The panel holds about 83,000 compounds, 20% with a hit somewhere; the sample as a whole holds those more often.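 Note: values are percent growth. 100 is the growth of untreated cells, values between 100 and 0 indicate rising inhibition; between -100 and 0 indicates cell death.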 Unmarked numbers belong to inactive results. The source made the active and inactive calls. Rule for the calls: active = growth percent below 10; inactive = the rest.

For the compound `CCn1cc(C2NC(=O)c3ccccc3N2)c2cccc(C)c21` (stereo not drawn), the growth was 18.6% in the experiment with HCT-15 colon; -22.9% (active) in the experiment on HT29 colon; -26.9% (active) with SNB-75 CNS; 32.9% with SNB-19 CNS; 3.94% (active) in the experiment with U251 CNS; 22% in the experiment on PC-3 prostate. For the same compound, the growth with SK-MEL-5 melanoma is 16.8%; in the experiment with UACC-62 melanoma, 27.6%; with LOX IMVI melanoma, 29.2%; in the experiment with SK-MEL-28 melanoma, 56.5%; in the experiment with SK-MEL-2 melanoma, 2.54% (active); in the experiment with EKVX NSCLC, 29.4%. In addition, the growth was 23.9% in the experiment on SN12C renal; 38.7% with UO-31 renal; 33.6% in the experiment with TK-10 renal; 26.8% in the experiment with ACHN renal; 32.6% in the experiment with CAKI-1 renal; -17.4% (active) in the experiment on A498 renal. Further, the growth in the experiment on CCRF-CEM leukemia was -3.39% (active); in the experiment with MOLT-4 leukemia it was 10.9%.
In the case of `COc1cc(COC(=O)CCCCC[P+](c2ccccc2)(c2ccccc2)c2ccccc2)c(OC)c2c1OCO2`, the growth in the experiment on HCT-15 colon is 99.3%; in the experiment with HT29 colon it was 32.3%; in the experiment with SNB-75 CNS, 59.9%; with SNB-19 CNS it was 55.5%; with U251 CNS it was 56.8%; in the experiment with PC-3 prostate it was 44.9%. Besides, the growth was 3.32% (active) in the experiment with SK-MEL-5 melanoma; 46.9% in the experiment on UACC-62 melanoma; 35.6% in the experiment with LOX IMVI melanoma; 51.4% in the experiment with SK-MEL-28 melanoma; 68.4% in the experiment with SK-MEL-2 melanoma; 73% with EKVX NSCLC. For the same compound, the growth was 51% in the experiment on SN12C renal; 91.4% with UO-31 renal; 75.6% in the experiment with TK-10 renal; 98.5% in the experiment on ACHN renal; 72.7% with CAKI-1 renal; 52.5% in the experiment on A498 renal. The growth in the experiment on MOLT-4 leukemia is 93.3%.
As for `O=C(Nc1sc2c(c1C(=O)O)CCCC2)c1cccc(C(F)(F)F)c1`, the growth was 89.3% in the experiment on HCT-15 colon; 97.7% in the experiment with HT29 colon; 104% in the experiment on SNB-75 CNS; 100% in the experiment with SNB-19 CNS; 88.3% with U251 CNS; 90.8% with PC-3 prostate. Moreover, the growth is 81.2% in the experiment with SK-MEL-5 melanoma; 77.5% with UACC-62 melanoma; 102% with LOX IMVI melanoma; 94.4% with SK-MEL-28 melanoma; 98.6% in the experiment with SK-MEL-2 melanoma; 93.7% in the experiment on EKVX NSCLC. The growth in the experiment with SN12C renal is 95.6%; with UO-31 renal, 85.8%; in the experiment on TK-10 renal it was 105%; in the experiment with ACHN renal, 87.9%; with CAKI-1 renal it was 91.1%; in the experiment with A498 renal it was 95.2%. Further, the growth was 85.3% in the experiment on CCRF-CEM leukemia and 96.9% in the experiment on MOLT-4 leukemia.
Turning to `Cc1c2c(cc[n+]1Cc1ccccc1)c1ccc(OCC3CCCCC3)cc1n2CC1CCCCC1`, the growth is -81.7% (active) in the experiment on HCT-15 colon; -79% (active) with HT29 colon; -87.3% (active) in the experiment on SNB-75 CNS; -90.7% (active) in the experiment with SNB-19 CNS; -92.5% (active) in the experiment with U251 CNS; -75.8% (active) with PC-3 prostate. The growth in the experiment on SK-MEL-5 melanoma was -100% (active); in the experiment on UACC-62 melanoma it was -94% (active); with LOX IMVI melanoma it was -95.6% (active); in the experiment with SK-MEL-28 melanoma it was -95.8% (active); in the experiment with SK-MEL-2 melanoma it was -86.5% (active); in the experiment with EKVX NSCLC it was -75.5% (active). The growth in the experiment with SN12C renal is -91.9% (active); with UO-31 renal, -93.1% (active); with TK-10 renal it was -93.6% (active); with ACHN renal, -100% (active); with CAKI-1 renal it was -92.5% (active); in the experiment on A498 renal, -97.4% (active). In addition, the results for the growth in the experiment with CCRF-CEM leukemia and in the experiment on MOLT-4 leukemia were -36.2% (active) and -64.5% (active), respectively.
Consider `O=C(Nc1ccc(F)cc1)c1c(NC(=O)C(F)(F)F)sc2c1CCCCC2`, for which the growth in the experiment on HCT-15 colon is 11.5%; in the experiment with HT29 colon, 5.86% (active); with SNB-75 CNS it was -23% (active); in the experiment with SNB-19 CNS, 13.3%; in the experiment with U251 CNS, 6.02% (active); in the experiment on PC-3 prostate, 3.29% (active). In addition, the growth in the experiment on SK-MEL-5 melanoma is -55.6% (active); with UACC-62 melanoma it was 3.56% (active); in the experiment on LOX IMVI melanoma, 15%; in the experiment on SK-MEL-28 melanoma, 12.2%; with SK-MEL-2 melanoma, -26.8% (active); in the experiment with EKVX NSCLC, -2.06% (active). For the same compound, the growth in the experiment on SN12C renal was 2.15% (active); with UO-31 renal, -0.296% (active); with TK-10 renal, 15.5%; with ACHN renal, 1.59% (active); in the experiment with CAKI-1 renal it was -19.1% (active); in the experiment on A498 renal, -57% (active). The growth in the experiment with MOLT-4 leukemia was 3.21% (active).
For the compound `CCN(CC)CCCCCCNc1cc(OC)cc2cccnc12`, the growth in the experiment on HCT-15 colon was -4.8% (active); with HT29 colon it was -44.8% (active); in the experiment with SNB-75 CNS, 75.5%; in the experiment on SNB-19 CNS, 95.6%; in the experiment with U251 CNS it was 5.33% (active); in the experiment with PC-3 prostate, 82.8%. Further, the growth was 68.5% with SK-MEL-5 melanoma; 102% with UACC-62 melanoma; -60.4% (active) in the experiment on LOX IMVI melanoma; -11.8% (active) in the experiment with SK-MEL-28 melanoma; 114% in the experiment on SK-MEL-2 melanoma; 90.1% in the experiment with EKVX NSCLC. Further, the growth with SN12C renal is 89.4%; in the experiment on UO-31 renal, 62.6%; with TK-10 renal, 130%; with ACHN renal, 99.6%; in the experiment with CAKI-1 renal it was 90.4%; in the experiment on A498 renal, 63.5%. In addition, the values for the growth with CCRF-CEM leukemia and in the experiment with MOLT-4 leukemia were -35.6% (active) and -57.3% (active), respectively.
For `CC(C)[N+](C)(CCOC(COc1ccccc1)COc1ccccc1)C(C)C`, the growth was 100% with HCT-15 colon; 73.4% in the experiment on HT29 colon; 70.9% in the experiment on SNB-75 CNS; 86.2% in the experiment with SNB-19 CNS; 83.8% in the experiment with U251 CNS; 73.2% with PC-3 prostate. The growth with SK-MEL-5 melanoma is 86.8%; in the experiment on UACC-62 melanoma it was 78.6%; in the experiment on LOX IMVI melanoma, 95.5%; in the experiment with SK-MEL-28 melanoma it was 96.6%; in the experiment on SK-MEL-2 melanoma, 87.1%; with EKVX NSCLC it was 79.1%. The growth in the experiment with SN12C renal is 64.8%; with UO-31 renal it was 88.8%; with TK-10 renal it was 94.1%; with ACHN renal, 105%; in the experiment with CAKI-1 renal, 105%; in the experiment with A498 renal it was 60%. Besides, the growth was 87.7% with CCRF-CEM leukemia and 98.2% in the experiment with MOLT-4 leukemia.
As to `O=C(O)c1cn(C2CC2)c2cc(N3CCN(C(=O)C[n+]4cccc5ccccc54)CC3)c(F)cc2c1=O`, the growth was 55% in the experiment on HCT-15 colon; 78.7% with HT29 colon; 75.1% with SNB-75 CNS; 83.8% with SNB-19 CNS; 64.4% in the experiment on U251 CNS; 77.1% in the experiment on PC-3 prostate. Further, the growth in the experiment on SK-MEL-5 melanoma is 94.6%; with UACC-62 melanoma, 42.7%; in the experiment on LOX IMVI melanoma, 20.7%; with SK-MEL-28 melanoma it was 56.8%; in the experiment on SK-MEL-2 melanoma it was 72.5%; in the experiment with EKVX NSCLC it was 102%. For the same compound, the growth is 33.1% in the experiment on SN12C renal; 67.1% in the experiment on UO-31 renal; 100% with TK-10 renal; 61% with ACHN renal; 81.3% in the experiment on CAKI-1 renal; 99.4% in the experiment on A498 renal. For the same compound, the values for the growth in the experiment on CCRF-CEM leukemia and in the experiment with MOLT-4 leukemia were -37.5% (active) and 5.51% (active), respectively.
